# Bioassay records (PubChem)
# Lassa entry inh: inhibitors of Lassa virus binding or cell entry; Lassa virus pseudotype entry inhibition, cell reporter; Potency, µM (doses to about 37.9 µM), most hits filed as inhibitors; 1.2% of 300,000 active; AID 540256; calls by dose curve; tested in HEK293 cells; also: nearly all actives have a fitted effect of over 50% in size
# Pf growth 96h: P. falciparum growth inhibition at 96 hour, primary screen for plastid delayed-death inhibitors. P. falciparum luciferase reporter growth, 96 h. Potency, µM (highest dose often 28.7 µM), hits mostly inhibitors. 6.9% of 320,000 active. AID 504834
#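 Plates of compound plus infected erythrocytes (2% hematocrit, 0.05% parasitemia final) incubate 96 hours, 37 C, 5% CO2. Detection reagent added; reduced luminescence from the parasites' luciferase reporter flags inhibition.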
# Pf growth 48h: inhibits P. falciparum growth in the first generation, 48 h | Potency, µM (series often up to 28.7 µM), actives largely listed as inhibitors | P. falciparum luciferase growth in erythrocytes, 48 h | AID 504832 | 5.9% of 310,000 active
#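 Read-out is firefly luciferase luminescence from an integrated reporter in P. falciparum, so falling signal marks reduced parasite growth. Infected erythrocytes were at 2% hematocrit and 0.1% parasitemia (final) in Albumax-supplemented RPMI 1640.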
# CHX counter: counter-screen for Shiga toxin inhibitors: cycloheximide protein synthesis inhibition; 12% of 300,000 active; max response, %; cell reporter, cycloheximide protein synthesis inhibition counterscreen; in the data active = max response mostly above about 13%, no sharp cut-off; inactive = mostly below about 14%; also: read at 38.3 µM for the half of the compounds with a filed dose
# Shiga toxin inh: inhibitors of Shiga toxin in Vero cells; Vero cells, Shiga toxin protein synthesis inhibition reporter; inhibition, % at 38.7 µM; 9.2% of 290,000 active; in the data active = inhibition mostly above about 28%, no sharp cut-off; inactive = mostly below about 43%
# MARV entry inh: inhibitors of Marburg virus binding or cell entry; Marburg virus pseudotyped entry inhibition, cell reporter; Potency, µM (top dose mostly 37.8 µM), hits mostly inhibitors; 1.8% of 300,000 active; AID 540276; calls by dose curve; tested in HEK293 cells
# Numbers stand for hits; . = inactive; ? = inconclusive; / = no result given; ! = not active in a repeat; [ ] = another dose, or the depositor's remark. Hits are enriched below; roughly 19% of the tested compounds scored in any of these assays. Unless noted, calls follow the shape of the dose curve; as a rule, active = well fitted inhibition curve with a large enough effect; inconclusive = small, poorly fitted or top-dose-only effect, or another doubt; inactive = no such curve, though single readings can be large or run the other way.
SMILES,Lassa entry inh,Pf growth 96h,Pf growth 48h,CHX counter,Shiga toxin inh,MARV entry inh
COc1ccc(C(=O)NC2CCCCCC2)cc1OC1CCN(C(C)=O)CC1,/,?,.,.,.,/
CCC(C)c1ccccc1NC(=O)CN1CCN(C/C=C/c2ccccc2)CC1 (stereo not drawn),.,13.1µM,?,.,.,?
CCOC(=O)C1=CN(C)C=C(C(=O)OCC)C1c1ccsc1,.,.,?,16.9,.,.
O=C(Nc1cccc(Cl)c1)N1CCSc2cc(Cl)ccc21,.,13.1µM,?,.,.,.
O=c1c(Cc2ccc(Cl)cc2Cl)c(O)ccn1CCCN1CCOCC1,.,.,.,.,.,.
COc1ccc(N2CCN(C(=O)CCS(=O)(=O)c3ccc4c(c3)NC(=O)C(C)S4)CC2)cc1 (stereo not drawn),/,9.3µM,?,.,.,/
Cc1nc(C(C)NC(=O)c2ccc(OC3CCN(Cc4ccccn4)CC3)cc2)c(C)s1 (stereo not drawn),/,.,?,.,.,/
CN(C)c1ccc(C(CNC(=O)c2ccc(C#N)cc2)c2c[nH]c3ccccc23)cc1 (stereo not drawn),?,?,?,.,.,?
CN(C)c1ccc(-c2nnc(-c3cccs3)o2)cc1,/,?,.,.,.,/
COc1ccccc1NC(=O)CSc1nc(SC)ns1,/,.,.,.,.,?
COc1ccc(CN(C(=O)CN2C(=O)NC3(CCC(C)CC3)C2=O)C(C)Cc2cccs2)cc1 (stereo not drawn),/,12µM,9.3µM,/,/,/
O=C(Nc1ccccc1C(F)(F)F)c1cc(-c2ccccc2O)on1,.,0.47µM,1µM,37,83,.
CCc1cccc(C)c1NC(=S)NCC(c1cccnc1)N1CCOCC1 (stereo not drawn),.,.,.,.,.,?
COc1ccc(-c2nc3ccccc3[nH]2)cc1,?,.,/,25,.,7.3µM
CN(c1cccc(NC(=O)CN(c2ccc(F)cc2)S(C)(=O)=O)c1)S(C)(=O)=O,.,.,?,.,.,.
CCc1ccc(C(=O)Nc2nc(C)cs2)s1,1.3µM,.,.,41,36,?
Cc1ccc(C(=O)NCCCN2CCOCC2)c(Cl)c1,?,?,.,17,/,?
FC(F)(F)c1cnc(C(c2ccccc2)c2ncn[nH]2)c(Cl)c1 (stereo not drawn),.,.,.,.,.,.
Cc1cc(/C([O-])=C(/C(=S)Nc2ccc(F)cc2)[n+]2ccccc2)c(C)n1Cc1ccccc1Cl,.,9.3µM,?,.,.,.
O=C(COC(=O)CC(c1ccccc1)c1ccccc1)Nc1cccc(F)c1,.,.,.,.,.,?
CCCCCCc1cc2cc(C(=O)Nc3ccccc3)c(=O)oc2cc1O,3.5µM,?,?,.,.,2µM
CC(=O)Nc1nnc(SCC(=O)c2ccc(F)cc2)s1,.,.,.,.,.,.
CCO[C@H]1OC(C(=O)N2CCN(Cc3ccccc3)CC2)=C[C@@H](C2CCCCC2)[C@@H]1CCCO,/,1.7µM,?,.,.,/
O=C(CC1COc2ccccc2O1)NCCc1ccccc1 (stereo not drawn),.,.,.,52,64,.
Cc1ccc(C)c(N2CCN(C(=O)c3ccc(CSc4nc5ccncc5[nH]4)cc3)CC2)c1,?,.,?,.,.,?
SMILES,Lassa entry inh,Pf growth 96h,Pf growth 48h,CHX counter,Shiga toxin inh,MARV entry inh
C=CCN1C(=O)/C(=C/c2ccc(O)cc2)S/C1=N/c1nccs1,?,?,.,.,.,?
CCNc1nc(NCC)n2c(SCC(=O)Nc3cccc(F)c3)nnc2n1,.,.,?,/,/,?
O=C(/C=C/c1ccccc1)OCC(=O)c1c[nH]c2ccccc12,.,/,/,/,/,.
Cc1nc2ccc(Cc3ccc4nc(C)[nH]c4c3)cc2[nH]1,.,10µM,?,.,.,.
O=C(NNC(=O)c1cc(-c2cccnc2)nc2ccccc12)Nc1ccc(Cl)cc1,?,?,?,45,.,?
Cc1ccc(NC(=S)NNC(=O)Nc2ccccc2)cc1,.,.,.,54,109,?
CCOC(=O)C(NC(=O)c1ccccc1)(Nc1cc(C)on1)C(F)(F)F (stereo not drawn),.,5.2µM,.,.,.,.
CN(C)CC[C@@H](c1ccc(Cl)cc1)c1ccccn1,.,/,/,.,.,5.62µM!
O=C(O)c1ccc(NC(=O)c2ccco2)c(NC(=O)c2ccco2)c1,?,.,.,.,.,.
CCO[C@H]1OC(C(=O)N2CCN(Cc3ccc4c(c3)OCO4)CC2)=C[C@@H](C(C)(C)C)[C@@H]1CCCO,/,?,6.6µM,.,.,/
Cn1sc(NC(=O)c2ccc(Cl)cc2)nc1=O,.,.,.,14,.,.
COc1cccc(NC(=O)c2ccc3c(c2)OCCO3)c1,1.1µM,?,.,.,.,?
